# SENP6 block – SENP6 protease inhibition; Q9GZR1; Recombinant SENP6 catalytic domain, aminoluciferin luminescence; inhibition, % at 10 µM; hit rate 1.8% among 330,000;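 active means inhibition above about 50% at the single tested dose, limit read from the data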;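 further: plate controls were DMSO wells with enzyme for no effect and DMSO wells lacking enzyme for full effect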
# Target sequence (Q9GZR1 628-1112 limits assumed): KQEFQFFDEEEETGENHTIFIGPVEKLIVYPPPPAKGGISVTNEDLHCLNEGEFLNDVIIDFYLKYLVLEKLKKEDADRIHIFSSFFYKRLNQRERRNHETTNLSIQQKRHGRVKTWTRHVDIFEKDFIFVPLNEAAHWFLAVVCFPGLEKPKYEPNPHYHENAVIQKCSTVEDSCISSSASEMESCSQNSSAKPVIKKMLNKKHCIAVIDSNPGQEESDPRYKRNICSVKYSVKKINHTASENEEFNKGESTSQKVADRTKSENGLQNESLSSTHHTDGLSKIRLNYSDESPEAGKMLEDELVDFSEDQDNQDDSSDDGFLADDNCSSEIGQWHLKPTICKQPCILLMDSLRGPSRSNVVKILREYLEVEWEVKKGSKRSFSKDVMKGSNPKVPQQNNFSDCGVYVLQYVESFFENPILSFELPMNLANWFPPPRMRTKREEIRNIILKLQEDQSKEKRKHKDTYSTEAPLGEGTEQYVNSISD
# LGR2 inh – inhibitors of bursicon-induced Drosophila LGR2 receptor cAMP signaling; hit rate 0.35% among 380,000; inhibition, % at 9.99 µM; HEK293 LGR2, CRE-luciferase, bursicon-stimulated, 4 h;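 active means drop in luminescence signal, shown as inhibition above about 50% in the replicate tests, limit read from the data, passing the limit was not always enough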;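 further: agonist challenge used bursicon conditioned medium at about half maximal strength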
# SENP7 inh – inhibitors of human SENP7 protease; recombinant SENP7, Z-RLRGG-aminoluciferin luminescence, 40 min; inhibition, % at 5 µM; hit rate 1.5% among 330,000;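 active means inhibition above about 50% at the single test dose, limit read from the data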;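 further: plate controls were DMSO with enzyme for no effect and no enzyme buffer wells for full effect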
# HSP90 refold inh – HSP90 refolding inhibition in rabbit reticulocyte lysate. hit rate 0.91% among 290,000. AID 1789. inhibition, % at 5.6 µM. luciferase refolding luminescence, 3 h;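 active means inhibition above the screen-wide mean plus 3 SD, computed separately per campaign, cut at about 16% in these data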;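 further: 0% = DMSO wells and 100% = 60 µM geldanamycin wells; inhibitors lower the luminescence because luciferase stays unfolded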
# SENP8 block-1 – SENP8 protease inhibition; Q96LD8; purified SENP8, Z-RLRGG-aminoluciferin cleavage, luminescence; inhibition, % at 10 µM; hit rate 1.2% among 330,000; in the data active means inhibition above about 50%
# SENP8 block-2 – blocks human SENP8 cleavage of Nedd8 substrate; hit rate 0.64% among 360,000; AID 602440; recombinant SENP8, Nedd8 substrate fluorescence; Q96LD8; inhibition, % at 20 µM; in the data active means inhibition mostly above about 40%, no sharp cut-off; inactive means mostly below about 27%
# SENP8 inh conf – SENP8 (human) inhibition, single concentration confirmation; purified SENP8, Nedd8-AMC/pro-Nedd8 cleavage fluorescence, 30 min; shares compounds with SENP8 block-2; inhibition, % at 25 µM; hit rate 15% among 1,400; in the data active means inhibition mostly above about 39%, no sharp cut-off; inactive means mostly below about 34%
# * = called active by the depositor; i = inactive; · = not tested or not shown. Shown are actives, neighbours in structure and some others; about 2.3% of the full set was active somewhere.
SMILES,SENP6 block,LGR2 inh,SENP7 inh,HSP90 refold inh,SENP8 block-1,SENP8 block-2,SENP8 inh conf
COc1c(O)cc2c(c1O)[C@@H]1O[C@H](CO)[C@@H](O)[C@H](O)C1OC2=O (stereo partly drawn),-9,-27,-5,·,-2,43*,13
Cc1ccc(S(=O)(=O)Nc2cccc3c2O[C@H](CN(C)S(=O)(=O)c2cccs2)[C@@H](C)CN([C@@H](C)CO)C3=O)cc1,·,3,·,·,·,·,·
C1CCN(c2nc3nonc3nc2NCC2CCOCC2)CC1,14,-1,8,3,6,44*,23
N#CC1(CCCN2CCCCC2)c2ccccc2CCc2ccccc21,-11,2,2,·,0,41*,23
COC(=O)C1SCCN1S(=O)(=O)c1ccc(Cl)cc1 (stereo not drawn),-2,21,-3,·,-11,42*,12
CC(C)=CCc1c2c(c3occ(-c4ccc(O)cc4)c(=O)c3c1O)C=CC(C)(C)O2,11,·,-15,-1,-6,43*,26
O=C(O)CN1C(=O)/C(=C/C=C/c2ccccc2)SC1=S,-11,-5,-8,0,-19,4,·
C[N+]1(C)CCC(=C2c3ccccc3CC(=O)c3sccc32)CC1,36,·,14,4,3,75*,56*
COc1ccc(CCN2CC34C=CC(O3)C(C(=O)NCc3ccccc3Cl)C4C2=O)cc1OC (stereo not drawn),4,·,5,0,2,47*,16
Oc1ccc(Br)cc1-c1cc(-c2ccccc2Cl)[nH]n1,-26,-35,-11,0,-26,42*,17
CC(=O)Nc1ccc2nc(-c3ccccn3)[nH]c2c1,5,·,10,2,-3,i,·
CCOc1ccc(N=C(C)c2ccccc2O)cc1,-20,-5,4,-5,-12,42*,17
Cc1ccc(S(=O)(=O)N[C@H]2CC[C@H](CC(=O)N3CCC(Cc4ccccc4)CC3)O[C@@H]2CO)cc1,·,9,·,·,·,·,·
O=C(O)c1cccc(Br)c1,·,7,·,·,·,42*,4
Cn1c(NNC(=O)c2c(F)cccc2F)cc(=O)n(C)c1=O,-10,1,7,4,6,48*,48*
C[C@@H]1CN([C@@H](C)CO)C(=O)CCCn2cc(nn2)CO[C@@H]1CN(C)Cc1ccc(C(=O)O)cc1,·,2,·,·,·,·,·
Cc1cc2ccccn2c1C(=O)c1ccc(NN)c([N+](=O)[O-])c1,4,45,5,-1,4,42*,11
COc1ccc2c3c(n(C)c2c1)[C@H](CO)N(C(=O)Nc1ccc(F)cc1)CC31CN(C(=O)c2ccccc2F)C1,·,8,·,·,·,·,·
COc1ccc2c3c(n(C)c2c1)[C@@H](CO)N(C(C)=O)CC31CN(C(=O)C2CC2)C1,·,-29,·,·,·,·,·
OCCNCc1cc(Br)ccc1OCc1ccc(Cl)cc1Cl,·,·,·,-1,·,42*,11
CNC(=O)C[C@@H]1CC[C@@H]2[C@H](COc3ccc(NS(=O)(=O)c4cccc(F)c4)cc3C(=O)N2C)O1,·,-2,·,·,·,·,·
COc1ccc2c3c(n(C)c2c1)[C@@H](CO)N(Cc1ccncc1)CC31CCN(C(=O)C2CCCC2)CC1,·,-12,·,·,·,·,·
COC(=O)Nc1ccc(S(=O)(=O)NC2CCS(=O)(=O)C2)cc1 (stereo not drawn),20,3,6,0,6,45*,32
O=c1cc(NCCCO)c2ccccc2o1,-7,·,4,3,-2,10,·
CC(C)NC(=O)N(C)C[C@@H]1Oc2c(NC(=O)C3CCCCC3)cccc2C(=O)N([C@H](C)CO)C[C@H]1C,·,-3,·,·,·,·,·
SMILES,SENP6 block,LGR2 inh,SENP7 inh,HSP90 refold inh,SENP8 block-1,SENP8 block-2,SENP8 inh conf
COc1ccc(CNC(=O)[C@H](C)N2C(=O)N3CCc4c([nH]c5ccccc45)[C@@]3(C)C2=O)cc1OC,-3,13,4,-4,-2,51*,-5
[O-]C1=N/[N+](=C/c2ccccc2Cl)CC1,-10,·,-6,9,-8,50*,34
C[C@@H]1CCCCO[C@@H](CN(C)C(=O)c2ccncc2)[C@@H](C)CN([C@H](C)CO)C(=O)c2cc(NC(=O)NC3CCCCC3)ccc2O1,·,2,·,·,·,·,·
Cn1cnc2c(=O)[nH]cc([N+](=O)[O-])c21,9,11,12,1,4,84*,59*
Cc1ccc(-c2ccc([C@@H]3[C@H](CO)N4CCCCN(S(=O)(=O)c5ccccc5C)C[C@@H]34)cc2)cc1,·,13,·,·,·,·,·
Cn1c(=O)c(Nc2ccc(O)cc2)c2c3c(cccc31)C(=O)c1ccccc1-2,1,4,6,-7,-9,45*,15
CC(=O)Nc1ccc(Nc2ncc([N+](=O)[O-])c(Nc3ccc(NC(C)=O)cc3)n2)cc1,-5,·,-4,-4,-4,44*,8
O=C(c1cccc(F)c1)N1CC2(C1)[C@H](c1ccccc1)[C@H](CO)N2C(=O)C1CC1,·,-14,·,·,·,·,·
COc1ccc2c3c(n(C)c2c1)[C@H](CO)NCC31CN(Cc2ccc(-c3ccccn3)cc2)C1,·,-5,·,·,·,·,·
C[C@H](NC(=O)[C@@H]1[C@@H](CO)[C@@H]2Cn3c(ccc(-c4cccnc4)c3=O)[C@H]1N2C)c1ccccc1,·,-2,·,·,·,·,·
CCOC(=O)[C@]12CCCC=C1N(CCC1=CCCCC1)C(=O)[C@H](CC(=O)NCCCN1CCCC1=O)C2,·,7,·,·,·,42*,9
Cc1nc(CS(=O)(=O)c2ccccn2)sc1C(=O)NNC(=O)c1c(F)cccc1Cl,1,-3,7,-4,0,42*,14
COC(=O)Cc1c(C)nc2nc(-c3ccc(C)cc3)[nH]n2c1=O,-12,·,-6,6,-5,46*,-9
C[C@H](CO)N1C[C@H](C)[C@H](CN(C)C)Oc2c(NS(=O)(=O)c3cccs3)cccc2C1=O,·,-10,·,·,·,·,·
O=C1C2C(C(=O)N1/N=C/c1cc([N+](=O)[O-])c(O)cc1O)C1C=CC2C12CC2 (stereo not drawn),3,6,-2,2,1,15,·
CCc1ccc(NC(=O)CN2CCc3ccccc3C2)cc1,9,·,6,3,7,70*,36
CO[C@H]1CN(C)C(=O)c2cc(NC(=O)C3CCCC3)ccc2OC[C@H](C)N(C(C)=O)C[C@@H]1C,·,6,·,·,·,·,·
COC(=O)c1ccc(NC(=O)CN(c2ccc(OC)cc2)S(C)(=O)=O)cc1,2,·,8,0,2,41*,17
COc1ccc(C2c3[nH]c4ccccc4c3C[C@H]3C(=O)N(c4ccccc4C(=O)N4CCC[C@H]4C(=O)O)C(=O)N23)cc1 (stereo partly drawn),-2,-13,-2,-4,3,42*,2
COCc1nnc(NC(=O)c2cccs2)s1,-14,·,-4,-3,-11,13,·
O=C1CCC[C@H]2c3[nH]c4ccccc4c3CCN12,-10,·,7,·,3,68*,6
